# Measurements taken from the supplement of paper PMC12282887.
# ± gives the standard deviation of the averaged measurements.
# Assays:
# Assay in all cases: promoter activity interaction Z-score (Lux/OD deviation from empty-vector control); higher = stronger promoter induction by the compound
# [1] = test system: E. coli BW25113 acrABp lux reporter
# Method in brief: (§1)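 Wild-type E. coli BW25113 and three single-gene deletion strains, each carrying a low-copy luxCDABE promoter reporter, were grown at 37°C in 40 µl LB Lennox per well of a 384-well plate. Every compound was applied at four 1:2 dilutions in biological duplicates, and OD600 and luminescence were read every 30 min for 12 h. Integration covered 0–8 h for wild type and 1–9 h for deletion strains, and wells under 10% of the median growth value were removed. Scores are Z-transformed residuals of growth-normalised luminescence fitted against a control.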
# [2] = test system: E. coli BW25113 ompFp lux reporter
# Method in brief: as §1
# [3] = test system: E. coli BW25113 robp lux reporter
# Method in brief: as §1
# [4] = test system: E. coli BW25113 soxSp lux reporter
# Method in brief: as §1
# [5] = test system: E. coli BW25113 tolCp lux reporter
# Method in brief: as §1
# [6] = 0.038 µg/ml, genetic background: wild type
# [7] = 0.038 µg/ml, genetic background: ΔmarA
# [8] = 0.038 µg/ml, genetic background: Δrob
# [9] = 0.038 µg/ml, genetic background: ΔsoxS
# [10] = 0.076 µg/ml, genetic background: wild type
# [11] = 0.076 µg/ml, genetic background: ΔmarA
# [12] = 0.076 µg/ml, genetic background: Δrob
# [13] = 0.076 µg/ml, genetic background: ΔsoxS
# [14] = 0.15 µg/ml, genetic background: wild type
# [15] = 0.15 µg/ml, genetic background: ΔmarA
# [16] = 0.15 µg/ml, genetic background: Δrob
# [17] = 0.15 µg/ml, genetic background: ΔsoxS
# [18] = 0.3 µg/ml, genetic background: wild type
# [19] = 0.3 µg/ml, genetic background: ΔmarA
# [20] = 0.3 µg/ml, genetic background: Δrob
# [21] = 0.3 µg/ml, genetic background: ΔsoxS
smiles,measurement,setting,value
Cc1c(N)nc([C@H](CC(N)=O)NC[C@H](N)C(N)=O)nc1C(=O)N[C@H](C(=O)N[C@H](C)[C@@H](O)[C@H](C)C(=O)N[C@H](C(=O)NCCc1nc(-c2nc(C(=O)NCCC[S+](C)C)cs2)cs1)[C@@H](C)O)[C@@H](OC1OC(CO)C(O)C(O)C1OC1OC(CO)C(O)C(OC(N)=O)C1O)c1cnc[nH]1 (some centres not stated) [Bleomycin],promoter activity interaction Z-score,[1]; [6],-0.161 ± 0.17
same,promoter activity interaction Z-score,[1]; [7],-0.308 ± 0.65
same,promoter activity interaction Z-score,[1]; [8],0.154 ± 0.043
same,promoter activity interaction Z-score,[1]; [9],-0.147 ± 0.084
same,promoter activity interaction Z-score,[1]; [10],0.266 ± 0.09
same,promoter activity interaction Z-score,[1]; [11],0.659 ± 0.35
same,promoter activity interaction Z-score,[1]; [12],0.241 ± 0.055
same,promoter activity interaction Z-score,[1]; [13],0.604 ± 0.2
same,promoter activity interaction Z-score,[1]; [14],0.326 ± 0.0054
same,promoter activity interaction Z-score,[1]; [15],1.11 ± 0.37
same,promoter activity interaction Z-score,[1]; [16],0.351 ± 0.064
same,promoter activity interaction Z-score,[1]; [17],0.996 ± 0.83
same,promoter activity interaction Z-score,[1]; [18],2.43
same,promoter activity interaction Z-score,[2]; [6],-0.37 ± 0.33
same,promoter activity interaction Z-score,[2]; [7],-0.165 ± 0.44
same,promoter activity interaction Z-score,[2]; [8],0.0421 ± 0.23
same,promoter activity interaction Z-score,[2]; [9],-0.165 ± 0.021
same,promoter activity interaction Z-score,[2]; [10],0.414 ± 0.11
same,promoter activity interaction Z-score,[2]; [11],0.695 ± 0.073
same,promoter activity interaction Z-score,[2]; [12],0.642 ± 1
same,promoter activity interaction Z-score,[2]; [13],1.16 ± 0.21
same,promoter activity interaction Z-score,[2]; [14],0.0111 ± 0.27
same,promoter activity interaction Z-score,[2]; [15],1.52 ± 0.35
same,promoter activity interaction Z-score,[2]; [16],1.13 ± 1.2
same,promoter activity interaction Z-score,[2]; [17],0.608 ± 0.26
same,promoter activity interaction Z-score,[2]; [18],1.05
same,promoter activity interaction Z-score,[3]; [6],-0.227 ± 0.48
same,promoter activity interaction Z-score,[3]; [7],-0.244 ± 0.084
same,promoter activity interaction Z-score,[3]; [8],0.0423 ± 0.14
same,promoter activity interaction Z-score,[3]; [9],0.189 ± 0.027
same,promoter activity interaction Z-score,[3]; [10],0.47 ± 0.17
same,promoter activity interaction Z-score,[3]; [11],0.568 ± 0.18
same,promoter activity interaction Z-score,[3]; [12],-0.134 ± 0.47
same,promoter activity interaction Z-score,[3]; [13],0.996 ± 0.081
same,promoter activity interaction Z-score,[3]; [14],-0.644 ± 0.27
same,promoter activity interaction Z-score,[3]; [15],0.509 ± 0.081
same,promoter activity interaction Z-score,[3]; [16],-0.728 ± 0.72
same,promoter activity interaction Z-score,[3]; [17],-0.1 ± 0.21
same,promoter activity interaction Z-score,[3]; [18],0.543 ± 1.9
same,promoter activity interaction Z-score,[3]; [19],0.142
same,promoter activity interaction Z-score,[4]; [6],-0.0441 ± 0.22
same,promoter activity interaction Z-score,[4]; [7],0.0426 ± 0.088
same,promoter activity interaction Z-score,[4]; [8],0.0195 ± 0.2
same,promoter activity interaction Z-score,[4]; [9],0.0402 ± 0.048
same,promoter activity interaction Z-score,[4]; [10],0.138 ± 0.019
same,promoter activity interaction Z-score,[4]; [11],0.214 ± 0.083
same,promoter activity interaction Z-score,[4]; [12],-0.00506 ± 0.02
same,promoter activity interaction Z-score,[4]; [13],0.485 ± 0.32
same,promoter activity interaction Z-score,[4]; [14],-0.0277 ± 0.085
same,promoter activity interaction Z-score,[4]; [15],0.277 ± 0.053
same,promoter activity interaction Z-score,[4]; [16],0.343 ± 0.13
same,promoter activity interaction Z-score,[4]; [17],0.655 ± 0.09
same,promoter activity interaction Z-score,[4]; [18],0.33 ± 0.25
same,promoter activity interaction Z-score,[4]; [19],0.209 ± 0.081
same,promoter activity interaction Z-score,[4]; [20],0.169 ± 0.11
same,promoter activity interaction Z-score,[4]; [21],0.215
same,promoter activity interaction Z-score,[5]; [6],-0.575 ± 0.29
same,promoter activity interaction Z-score,[5]; [7],-0.641 ± 1.1
same,promoter activity interaction Z-score,[5]; [8],-0.352 ± 0.023
same,promoter activity interaction Z-score,[5]; [9],-0.761 ± 0.52
same,promoter activity interaction Z-score,[5]; [10],0.286 ± 0.074
same,promoter activity interaction Z-score,[5]; [11],-0.211 ± 0.3
same,promoter activity interaction Z-score,[5]; [12],-0.79 ± 0.62
same,promoter activity interaction Z-score,[5]; [13],0.828 ± 0.64
same,promoter activity interaction Z-score,[5]; [14],-0.851 ± 0.45
same,promoter activity interaction Z-score,[5]; [15],0.213 ± 1.1
same,promoter activity interaction Z-score,[5]; [16],0.777 ± 1.4
same,promoter activity interaction Z-score,[5]; [17],0.0492 ± 0.52
same,promoter activity interaction Z-score,[5]; [18],0.571 ± 0.23
same,promoter activity interaction Z-score,[5]; [19],0.356
same,promoter activity interaction Z-score,[5]; [20],-0.851 ± 0.56
same,promoter activity interaction Z-score,[5]; [21],1.73 ± 0.26
